Source: PubChem
KCC2 mod: KCC2 cotransporter modulators, thallium flux, primary screen, cell-based, HEK293 KCC2, FluoZin-2 fluorescence, MLSMR | KCC2 cells, thallium flux FluoZin-2 fluorescence | AID 1456, 2008 | B-score of Tl+ flux slope (higher = more flux/activation; lower = inhibition) at 10 µM | 190,000 tested, 2.2% active;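 active means thallium flux slope and its plate-corrected score both differing from the plate sample mean at a set confidence after two filtering rounds, in either direction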;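 further: slope of fluorescence scaled to starting intensity during 10 to 20 s after thallium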
ROMK primary: ROMK potassium channel modulators, primary screen, cell-based, thallium flux, MLSMR library. AID 1918, 2009. B-score at 10 µM. Tet-inducible ROMK, thallium flux fluorescence; actives lie on both sides. 130,000 tested, 2% active. ATP-sensitive inward rectifier potassium channel 1 (Homo sapiens), P48048;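 active means signal ratio slope over the read window, or its plate-corrected B-score, at least 3 SD from the plate mean, either direction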;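 further: B-score of the F/F0 ratio slope over 7 to 12 s after thallium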
Target sequence (P48048 whole entry, looked up): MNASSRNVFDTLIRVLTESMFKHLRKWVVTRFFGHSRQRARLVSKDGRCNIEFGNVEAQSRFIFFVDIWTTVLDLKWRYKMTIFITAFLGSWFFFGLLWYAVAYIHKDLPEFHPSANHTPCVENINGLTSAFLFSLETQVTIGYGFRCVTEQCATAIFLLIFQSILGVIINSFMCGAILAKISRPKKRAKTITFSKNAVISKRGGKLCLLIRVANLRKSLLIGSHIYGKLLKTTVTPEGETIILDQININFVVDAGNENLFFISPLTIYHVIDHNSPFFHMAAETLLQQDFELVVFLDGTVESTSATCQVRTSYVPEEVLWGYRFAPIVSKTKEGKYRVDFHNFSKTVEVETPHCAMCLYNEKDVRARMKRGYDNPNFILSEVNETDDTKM
m-calpain inh: inhibitors of pig calpain II, primary screen, biochemical, fluorogenic peptide substrate, 1536-well; purified calpain II, 30 min; inhibition, % at 16 µM; 220,000 tested, 0.37% active; AID 1236, 2008;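 active means inhibition above about 50%, limit read from the data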
WT yeast gro inh: growth inhibition of WT strain, primary screen, mitochondrial fusion inhibitor project, WT and mutant strains, chemical genetic | 190,000 tested, 2.1% active | mitochondrial fusion phenotypic screen | inhibition, % at 10 µM | AID 1362, 2008; in the data active means inhibition above about 58%; tested in S. cerevisiae
L major viab: Leishmania major promastigote growth inhibition, primary screen; Leishmania major promastigotes, resazurin fluorescence viability; inhibition, % at 10 µM; 200,000 tested, 9% active; in the data active means inhibition above about 50%;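 further: promastigotes grown with compound for 44 hours at 28 °C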
An asterisk follows results filed as active; i = inactive; · = not tested or not shown. Compounds with a hit are over-represented: about 12% of the library has one in this group of screens.

SMILES	KCC2 mod	ROMK primary	m-calpain inh	WT yeast gro inh	L major viab
Nc1nc(NCCCN2CCOCC2)nc(Nc2cccc(Cl)c2)c1[N+](=O)[O-]	-0.42	·	-10	·	·
CCOC(=O)CSc1nnc(NC(=O)c2cc([N+](=O)[O-])cc([N+](=O)[O-])c2)s1	-2.9	·	1	6	82*
Cc1sc(NC(=O)CCl)c(C(=O)c2ccccc2)c1C	·	·	1	-17	101*
C/C(=C\c1ccccc1)CN(C)CCN(C)C	·	·	-29	-12	97*
Cc1cc(C(=O)CSc2nnc(-c3cccs3)n2Cc2ccccc2)c(C)n1C	-2.9	-1	-26	-1	8
Cc1ccc(C)c2[nH]c(=O)c(C(c3nnnn3Cc3ccco3)N3CCc4ccccc4C3)cc12 (stereo not given)	-0.55	-1.6	-370	14	94*
Cn1c(-c2ccc(F)cc2)cnc1NCc1ccc(F)cc1	-0.023	·	12	5	88*
CCc1nc2ccccc2c(C(=O)OCc2nnc(-c3ccccc3)o2)c1C	-0.56	-0.76	18	-1	6
Nc1ccc(C(O)(C(F)(F)F)C(F)(F)F)cc1	-0.58	-0.016	-26	14	-7
CCN1C(c2ccccc2)C(C)C(=O)C(C)C1c1ccccc1 (stereo not given)	1.1	-0.042	-13	81*	0
CCCCC(=O)Nc1nnc(CCOC)s1	0.79	-0.01	-7	-17	-4
CCNC(=S)N1CCC(C(N)=O)CC1	0.69	0.032	-15	·	·
Cc1ccc2cc(S(=O)(=O)NCCCN3CCOCC3)ccc2c1	0.7	-1.6	30	11	93*
Cc1cc(C)c(NC(=O)CSc2ccc(-c3cccnc3)nn2)c(C)c1	0.25	1	-11	-7	-3
COc1ccccc1C(=O)NNC(=O)c1nn(Cc2ccccc2)c(=O)c2ccccc12	·	0.28	-56	4	1
Cc1ccccc1Nc1scc(-c2ccc(Cl)cc2)[n+]1-c1ccccc1C	-0.41	-0.02	50*	59*	35
CN(C)C(=O)c1cc([N+](=O)[O-])ccc1O	1	-0.48	25	-7	-5
Cc1ccc(OCC(=O)NCCO)c(Br)c1	-0.096	-0.96	24	-4	-3
Cc1onc(-c2ccccc2Cl)c1C(=O)NCCCN1CCOCC1	·	-0.067	-3	-14	53*
Fc1cccc(CN2CCN3CCCC3C2C2CCCCC2)c1 (stereo not given)	1.7	·	1	22	89*
CNC(=O)C1CC(=O)N(CCCc2ccccc2)C(=Nc2ccccc2)S1 (stereo not given)	-2.4	-0.51	21	11	55*
CCOC(=O)C1CCN(Cc2cc(=O)n3c(-c4ccccc4)csc3n2)CC1	-0.35	0.96	-50	-8	88*
Cc1cccn2c(=O)c3cc(C#N)c(=O)n(CC4CCCO4)c3nc12 (stereo not given)	-0.3	·	i	-4	4
Cc1ccc(C)c(S(=O)(=O)Nc2ccc3sc(C)nc3c2)c1	-0.61	-2.5	-10	23	95*
Cc1ccc(S(=O)(=O)N(Cc2ccc(Cl)cc2)c2ccccc2C(=O)NCc2ccco2)cc1	-0.67	·	9	43	58*
SMILES	KCC2 mod	ROMK primary	m-calpain inh	WT yeast gro inh	L major viab
S=C(Nc1ccccc1)N1CCN(C(=S)c2ccccc2)CC1	0.81	0.29	-12	8	9
COC(=O)CSc1nnc2cc(C)c3ccccc3n12	-0.13	·	-4	·	·
O=C(CCCN1CCC(c2ccccc2)C1)c1ccc2c(c1)OCCO2 (stereo not given)	-1.2	·	-17	14	95*
CCCc1nc(NCc2ccncc2)c2nnn(Cc3ccccc3F)c2n1	0.24	·	-4	18	57*
O=C1CN(C(=O)c2ccc(Br)o2)C(c2ccccc2)c2cc(Br)ccc2N1 (stereo not given)	0.22	·	-66	35	69*
CCn1c(C)nc2cc(C(=O)N=Nc3c(O)[nH]c4c(C)cc(C)cc34)ccc21	0.4	·	-84	-5	-2
Cc1cc(C(=O)N2CCN(c3ncccn3)CC2)cs1	0.58	·	-15	-17	-2
CCOC(=O)Cc1c(C)nc2c(-c3ccc(Cl)cc3)c(C)[nH]n2c1=O	·	·	-159	7	95*
Cc1cc(C)c(COc2ccc(/C=N/n3c(C)n[nH]c3=S)cc2)c(C)c1	2	-0.049	-6	91*	2
Cc1cc(C)nc(NC(=O)c2cc([N+](=O)[O-])cc([N+](=O)[O-])c2)n1	0.56	·	-3	3	59*
O=C(COc1ccccc1N1C(=O)C2C3C=CC(C3)C2C1=O)c1ccccc1 (stereo not given)	-0.89	·	-1	·	·
CCOc1ccc(C(=O)Nc2cccc(NC(=O)c3cccs3)c2)cc1[N+](=O)[O-]	-0.55	·	-34	-3	34
O=C(NCCc1c[nH]c2ccccc12)C1CCC(Cn2c(=S)[nH]c3ccccc3c2=O)CC1 (stereo not given)	0.64	·	-219	-9	100*
C=C(C)C1CC=C(C)/C(=N/NC(=O)c2ccccc2[N+](=O)[O-])C1 (stereo not given)	-1.7	-0.23	7	-2	63*
CCn1c(CSc2nc(C)cc(C)n2)nnc1SCC(=O)N1CCCc2ccccc21	-0.36	-0.0032	-6	19	-7
Oc1[nH]c(=S)sc1C=C1N=c2ccccc2=N1	·	·	-4	·	·
CCCCCCc1c(O)nc(SCCN(C)C)[nH]c1=O	0.071	·	-12	·	·
CC(=O)Nc1ccc(OCC(O)Cn2ccnc2)cc1 (stereo not given)	·	-1	-22	-13	-5
OC(CNc1nc2ccccc2s1)c1ccccc1 (stereo not given)	-0.33	0.015	13	10	-10
S=C(NCCc1ccccc1)Nc1ccccc1Cl	1.6	-1.2	19	16	68*
CCOc1cc(CNn2cn[nH]c2=S)cc(Cl)c1OCc1ccccc1F	-1.5	·	16	69*	6
COc1ccc(-c2c[n+]3c(n2-c2ccc(C)cc2)CCCCC3)cc1	1.1	·	-23	·	·
Cc1cccc(NC(=O)c2nc[nH]c2C(=O)N[C@@H](CCCCNC(=O)OC(C)(C)C)C(=O)OC(C)(C)C)c1	·	·	39	·	·
COC(=O)[C@@]1(Cc2ccc(OC)cc2)[C@H]2c3cc(C(=O)N4CCCC4)n(Cc4ccc(C)o4)c3C[C@H]2CN1C(=O)c1ccccc1	0.014	-2	-52	65*	53*
O=[N+]([O-])c1ccc(/C=N/n2c(-c3cccnc3)n[nH]c2=S)cc1	0.4	·	-10	-6	-3
CNc1ncnc2sc(-c3ccccc3)cc12	-0.98	-1	-51	9	24
O=C(COC(=O)c1cn(-c2ccccc2)nc1-c1ccccc1)c1cccc([N+](=O)[O-])c1	0.29	·	18	-2	0
Cc1ccc(C)c(N2CCN(C(=O)Cc3ccc(-n4c(=O)[nH]c5ccsc5c4=O)cc3)CC2)c1	-0.19	1.1	-49	-9	51*
CCC1CCCCN1C(=O)c1ccc(OC2CCN(C(=O)C3CC3)CC2)cc1 (stereo not given)	0.93	0.0023	57*	-7	2
